The text below walks through data of PMC5700166.

Common to all, as to experiment: protein-binding microarray (PBM); PBM: ~300 nM protein, 6 mM HEPES pH 7.8, 80 mM KCl, 0.5 mM EDTA, 0.5 mM EGTA, 6% glycerol, 35 ng/ul poly-dIdC, 1% milk, 1 h, room temperature; Ap Aiptasia and Nv Nematostella (sea anemones) / Co Capsaspora / Aq Amphimedon (sponge) / Dm Drosophila / Hu human; RHD is the Rel homology domain; high values mean tight binding
Holding throughout (details): dsDNA, one strand shown

One experiment concerns the target T1, GST-Ap-NF-kB RHD (Exaiptasia pallida (Aiptasia), UniProt A0A913YAJ5 2-422).
T1 sequence: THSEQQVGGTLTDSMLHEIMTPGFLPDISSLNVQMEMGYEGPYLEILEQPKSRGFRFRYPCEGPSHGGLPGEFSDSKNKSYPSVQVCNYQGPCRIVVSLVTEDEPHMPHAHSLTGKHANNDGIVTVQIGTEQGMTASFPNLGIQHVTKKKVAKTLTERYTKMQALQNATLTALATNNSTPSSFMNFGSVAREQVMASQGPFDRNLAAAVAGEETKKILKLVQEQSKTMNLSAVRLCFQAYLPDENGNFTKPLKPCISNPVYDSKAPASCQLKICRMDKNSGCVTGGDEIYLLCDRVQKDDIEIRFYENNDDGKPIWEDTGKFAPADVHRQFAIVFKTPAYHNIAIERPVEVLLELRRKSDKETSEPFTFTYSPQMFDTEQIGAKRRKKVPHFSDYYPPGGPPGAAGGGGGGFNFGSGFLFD

In experiment [1] the target is T2, GST-Nv-NF-kB (Cys allele) (Nematostella vectensis, UniProt E5G601 2-411).
T2 sequence: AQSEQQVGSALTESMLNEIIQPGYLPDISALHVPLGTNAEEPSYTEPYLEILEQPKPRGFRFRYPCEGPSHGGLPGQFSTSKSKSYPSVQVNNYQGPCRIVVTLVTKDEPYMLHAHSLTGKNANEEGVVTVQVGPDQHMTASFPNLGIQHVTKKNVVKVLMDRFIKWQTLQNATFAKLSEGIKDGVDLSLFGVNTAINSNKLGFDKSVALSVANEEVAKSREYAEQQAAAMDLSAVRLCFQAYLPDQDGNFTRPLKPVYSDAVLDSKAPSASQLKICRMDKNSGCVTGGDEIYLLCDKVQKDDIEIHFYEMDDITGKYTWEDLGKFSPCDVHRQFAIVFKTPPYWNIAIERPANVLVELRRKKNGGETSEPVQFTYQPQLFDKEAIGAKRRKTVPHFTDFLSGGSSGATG

In a further experiment the target is T3, GST-Co-NF-kB (Capsaspora owczarzaki, UniProt F1ARL5 200-546).
T3 sequence: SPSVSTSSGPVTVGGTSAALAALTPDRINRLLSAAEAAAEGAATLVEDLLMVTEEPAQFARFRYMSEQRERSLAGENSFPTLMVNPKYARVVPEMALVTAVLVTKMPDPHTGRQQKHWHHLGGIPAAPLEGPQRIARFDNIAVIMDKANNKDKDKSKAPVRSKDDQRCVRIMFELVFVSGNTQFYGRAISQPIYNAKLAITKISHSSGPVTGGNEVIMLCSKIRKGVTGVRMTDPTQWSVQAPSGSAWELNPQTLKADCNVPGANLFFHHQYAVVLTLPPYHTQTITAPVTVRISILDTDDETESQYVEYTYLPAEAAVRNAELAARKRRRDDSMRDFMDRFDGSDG

In the next experiment the target is T4, GST-Dm-Relish (Drosophila melanogaster, UniProt Q94527 99-473).
T4 sequence: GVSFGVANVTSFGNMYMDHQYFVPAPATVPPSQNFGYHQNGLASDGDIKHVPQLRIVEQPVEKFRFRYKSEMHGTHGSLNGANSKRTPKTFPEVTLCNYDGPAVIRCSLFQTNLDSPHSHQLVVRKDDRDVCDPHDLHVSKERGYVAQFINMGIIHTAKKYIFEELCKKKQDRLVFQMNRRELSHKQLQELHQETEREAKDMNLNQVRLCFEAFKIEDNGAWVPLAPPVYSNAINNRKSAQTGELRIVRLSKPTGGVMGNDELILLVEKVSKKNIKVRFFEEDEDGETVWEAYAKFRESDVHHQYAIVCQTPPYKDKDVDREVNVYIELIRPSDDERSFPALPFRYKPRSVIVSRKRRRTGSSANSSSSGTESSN

The target in another experiment is T5, GST-Aq-NF-kB (Amphimedon queenslandica, UniProt A9Y5G7 2-389).
T5 sequence: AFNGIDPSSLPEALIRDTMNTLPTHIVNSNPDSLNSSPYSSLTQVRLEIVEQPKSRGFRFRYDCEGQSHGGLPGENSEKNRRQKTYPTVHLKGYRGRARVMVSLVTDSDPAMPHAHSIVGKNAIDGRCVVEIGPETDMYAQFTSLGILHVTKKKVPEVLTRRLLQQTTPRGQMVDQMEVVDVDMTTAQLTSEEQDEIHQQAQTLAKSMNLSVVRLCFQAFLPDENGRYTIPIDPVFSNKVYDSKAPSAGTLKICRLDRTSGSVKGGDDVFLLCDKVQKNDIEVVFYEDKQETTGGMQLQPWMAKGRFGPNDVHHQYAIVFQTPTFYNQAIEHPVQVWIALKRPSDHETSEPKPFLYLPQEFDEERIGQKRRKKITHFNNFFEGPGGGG

Regarding “CCGATTAACATCACAGCCCCCCCTGATGTTAATCGGGTCTTGATTCGCTTGACGCTGCTG”, the binding signal in the experiment with GST-Ap-NF-kB RHD turned out to be 4.64 z-score; in experiment [1] it was 3.58 z-score; with GST-Co-NF-kB it was 3.34 z-score; in the experiment with GST-Dm-Relish, 4.81 z-score; with GST-Aq-NF-kB it was 3.82 z-score.
Take “CCGATTAACATCAGGGAAAACGATGATGTTAATCGGGTCTTGATTCGCTTGACGCTGCTG”: the binding signal came out at 2.75 z-score with GST-Ap-NF-kB RHD; 3.95 z-score in experiment [1]; 3.39 z-score in the experiment with GST-Co-NF-kB; 1.18 z-score with GST-Dm-Relish; 2.74 z-score with GST-Aq-NF-kB.
As for “CCGATTAACATCAAACAACCCCCTGATGTTAATCGGGTCTTGATTCGCTTGACGCTGCTG”, the binding signal with GST-Ap-NF-kB RHD stood at 5.66 z-score; in experiment [1] it was 4.5 z-score; with GST-Co-NF-kB, 2.66 z-score; with GST-Dm-Relish it was 5.24 z-score; with GST-Aq-NF-kB, 5.17 z-score.
On the same counts, the results for “CCGATTAACATCAGGGGGATCACTGATGTTAATCGGGTCTTGATTCGCTTGACGCTGCTG” are 5.55 z-score, 4.61 z-score, 5.17 z-score, 9.4 z-score and 5.38 z-score.
In the case of “CCGATTAACATCACCCCAGCCCCTGATGTTAATCGGGTCTTGATTCGCTTGACGCTGCTG”, the binding signal stood at 3.28 z-score in the experiment with GST-Ap-NF-kB RHD; 1.93 z-score in experiment [1]; 2.88 z-score in the experiment with GST-Co-NF-kB; 2.39 z-score with GST-Dm-Relish; 2.91 z-score with GST-Aq-NF-kB.
Consider “CCGATTAACATCACGGAGTCCCCTGATGTTAATCGGGTCTTGATTCGCTTGACGCTGCTG”, for which the binding signal is 6.33 z-score in the experiment with GST-Ap-NF-kB RHD; 4.74 z-score in experiment [1]; 2.46 z-score in the experiment with GST-Co-NF-kB; 7.32 z-score with GST-Dm-Relish; 4.65 z-score in the experiment with GST-Aq-NF-kB.
On to “CCGATTAACATCAGGGGGTTACATGATGTTAATCGGGTCTTGATTCGCTTGACGCTGCTG”, for which the binding signal in the experiment with GST-Ap-NF-kB RHD was determined as 6.46 z-score; in experiment [1], 4.25 z-score; in the experiment with GST-Co-NF-kB it was 3.27 z-score; with GST-Dm-Relish, 6.42 z-score; with GST-Aq-NF-kB it was 4.89 z-score.
Consider “CCGATTAACATCAGGGGGTTAGATGATGTTAATCGGGTCTTGATTCGCTTGACGCTGCTG”, for which the binding signal with GST-Ap-NF-kB RHD was 3.78 z-score; in experiment [1], 2.99 z-score; with GST-Co-NF-kB it was 1.94 z-score; with GST-Dm-Relish it was 4.34 z-score; with GST-Aq-NF-kB it was 3.58 z-score.
As for “CCGATTAACATCACGGGGGGGACTGATGTTAATCGGGTCTTGATTCGCTTGACGCTGCTG”, the binding signal in the experiment with GST-Ap-NF-kB RHD was 5.94 z-score; in experiment [1], 4.86 z-score; with GST-Co-NF-kB, 7.62 z-score; in the experiment with GST-Dm-Relish, 4.51 z-score; with GST-Aq-NF-kB, 5.17 z-score.
Consider “CCGATTAACATCACTGGGAATTCTGATGTTAATCGGGTCTTGATTCGCTTGACGCTGCTG”, for which the binding signal in the experiment with GST-Ap-NF-kB RHD is 3.23 z-score; in experiment [1] it was 3.49 z-score; in the experiment with GST-Co-NF-kB it was 3.79 z-score; in the experiment with GST-Dm-Relish, 3.32 z-score; with GST-Aq-NF-kB, 2.67 z-score.
On to “CCGATTAACATCAGGAGATTCCCTGATGTTAATCGGGTCTTGATTCGCTTGACGCTGCTG”, for which the binding signal stood at 3.76 z-score with GST-Ap-NF-kB RHD; 5.47 z-score in experiment [1]; 2.78 z-score with GST-Co-NF-kB; 4.79 z-score with GST-Dm-Relish; 7.56 z-score with GST-Aq-NF-kB.
For the sequence “CCGATTAACATCAAATCATCCCCTGATGTTAATCGGGTCTTGATTCGCTTGACGCTGCTG”, the binding signal in the experiment with GST-Ap-NF-kB RHD was 4.78 z-score; in experiment [1], 5.38 z-score; with GST-Co-NF-kB, 5.87 z-score; with GST-Dm-Relish, 4.06 z-score; with GST-Aq-NF-kB, 5.27 z-score.
On the same counts, the results for “CCGATTAACATCACTAATTTCCCTGATGTTAATCGGGTCTTGATTCGCTTGACGCTGCTG” are 3.79 z-score, 4.55 z-score, 4.57 z-score, 2.5 z-score and 4.09 z-score.
